From PubChem
A selection: hits, their analogues and other compounds. The true share with any hit is near 8.2%.
KB-3-1 tox: qHTS assay for MDR1-selective chemotherapeutics: Primary screen using the parental adenocarcinoma cell KB-3-1; KB-3-1 viability, CellTiter-Glo ATP luminescence, 72 h; Potency, µM (series often up to 46.1 µM), actives largely listed as cytotoxic; 1.4% of 400,000 active; further: on the % scale 0 is the no-effect control and ±100 the full control effect; nearly all actives have a fitted effect of over 60% in size
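KB-3-1 cells, DMEM (no phenol red) + 10% FBS; compound by pin transfer, 72 h, 37 °C. Readout: CellTiter-Glo luminescence after 10 min. Data normalized, curve-fitted.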
ELG1 DNA repair: qHTS screen for small molecules that inhibit ELG1-dependent DNA repair in human embryonic kidney (HEK293T) cells expressing luciferase-tagged ELG1; 2.3% of 330,000 active; AID 504467, 2011; Potency, µM (highest dose often 46.1 µM), for the others: at the highest dose activity change, negative = inhibition, actives largely listed as inhibitors; HEK293T ELG1-luciferase reporter, luminescence, 16 h; DNA damage induced by 5-fluorouridine; further: on the % scale 0 is the no-effect control and ±100 the full control effect; nearly all actives have a fitted effect of over 55% in size
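HEK293T cells expressing luciferase-tagged ELG1 (2,000/well) received 5-Fluorouridine plus compound or DMSO for 16 hr at 37 °C. Luciferase was read by ONE-Glo luminescence after 30 min at room temperature.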
SW480 rerep: A quantitative high throughput screen for small molecules that induce DNA re-replication in SW480 colon adenocarcinoma cells. SW480 DNA re-replication, Hoechst DNA content imaging, 48 h. Potency, µM (top dose mostly 46.1 µM), for inactives: top-dose re-replication activation, actives largely listed as activators. 1.8% of 340,000 active; further: % of control where 0% means no effect; nearly all actives have a fitted effect of over 55% in size
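Image-based read-out: total Hoechst fluorescence of nuclei (405 nm excitation, 500-530 nm emission), with hits raising the fraction of high-intensity nuclei. SW480 colon cells incubated 48 hr with compounds at 37 C.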
MCF10A rerep: A quantitative high throughput screen for small molecules that induce DNA re-replication in MCF 10a normal breast cells. MCF 10A DNA re-replication, Hoechst nuclear intensity, 48 h. Potency, µM (doses to about 46.1 µM), without a hit: top-dose activity, positive = re-replication, actives largely listed as activators. 2.9% of 350,000 active. AID 624296, 2012; further: % of control where 0% means no effect; nearly all actives have a fitted effect of over 50% in size
KB-V1 cytotox: qHTS assay for MDR1-selective chemotherapeutics: Primary screen using the drug-selected MDR subline cells KB-V1; KB-V1 MDR cells viability, CellTiter-Glo, 72 h; AID 1347076, 2019; Potency, µM (series often up to 46.1 µM), usual class: cytotoxic; 3.4% of 400,000 active; further: on the % scale 0 is the no-effect control and ±100 the full control effect; nearly all actives have a fitted effect of over 60% in size
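Potencies derive from concentration-effect curves fitted to normalized luminescence (CellTiter-Glo) of KB-V1 cells treated for 72 h at 37 degrees C in phenol-red-free DMEM containing 10% FBS.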
* marks the source's active call; other numbers are inactive results; i = inactive; ? = inconclusive; . = not tested or not shown; [ ] = remark or other dose. The call rests on the fitted dose curve; in most records, active means well fitted curve in the direction sought with a large enough effect; inconclusive means small, poorly fitted or top-dose-only effect, or another doubt; inactive means no such curve, though single readings can be large; an effect the other way counts as inactive or inconclusive. Potency means the concentration at half of the fitted maximal effect.

SMILES | KB-3-1 tox | ELG1 DNA repair | SW480 rerep | MCF10A rerep | KB-V1 cytotox
COc1ccccc1CNC(=O)C(=O)NCCC1CCCCN1S(=O)(=O)c1ccccc1 (centres undefined) | i | ? | 12.8% | 11.3% | i
O=C1NC(=O)C(Cc2ccc(Cl)cc2)(c2ccccc2)N1 (centres undefined) | i | . | -0.3% | 5.1% | i
COc1cc(NC(=O)C2(C)CCN2C(=O)C(C)C)cc(OC)c1OC (centres undefined) | i | . | . | . | i
COc1cccc(NC(=O)c2cccc(N3C(=O)C4CCC(C)CC4C3=O)c2)c1 (centres undefined) | ? | 18.3% | -21.3% | 15.2% | i
COc1cc(/C=N/Nc2nc3ccccc3[nH]2)ccc1O | i | ? | 0.7% | 10.0% | 18.4µM*
C[C@@H]1C(c2ccccc2)=NN(c2ccccc2)[C@H]1C(=O)N1CCOC1=O | i | -0.8% | ? | 9.5% | i
CCN(CC)C(c1ccc(C)cc1)c1nnnn1C1CCCCC1 (centres undefined) | ? | 11.0% | 9.0% | ? | 13µM*
C[C@H]1CN([C@@H](C)CO)C(=O)Cc2cc(NC(=O)CCC(F)(F)F)ccc2O[C@H]1CN(C)S(=O)(=O)c1ccc(Cl)cc1 | 4.61µM* | ? | 3.26µM* | 4.61µM* | i
COc1cc(OC)cc(-c2nc3nc(C)c(CCC(=O)Nc4ccc(Cl)cc4)c(C)n3n2)c1 | i | . | . | . | i
Cc1ccc(-n2nc(C)c3c(C)cc(=O)[nH]c32)cc1 | i | ? | -11.6% | 4.0% | ?
CCOC(=O)Cn1cc(C#N)c2ccccc21 | i | 10.8% | -11.6% | -1.0% | i
S=C(NCCCc1cnc[nH]1)NCCCN(Cc1ccc(Cl)cc1)c1ncc(Br)cn1 | i | . | . | . | i
Cc1ccc(Oc2coc3cc(OC(=O)c4cccs4)ccc3c2=O)cc1 | i | ? | -4.2% | 5.4% | i
CN(C)/N=C/C=C1\CCC/C(=C\c2ccc(F)c(F)c2)C1=O | ? | ? | ? | 14.1µM* | ?
O=C(Nc1ccncc1)c1cccc2ccccc12 | i | ? | 18.4µM* | -4.3% | ?
C=CCNCC(=O)Nc1sc2c(c1C(=O)Nc1ccc(OC)cc1OC)CCC2 | i | 20.6µM* | 5.9% | -3.0% | ?
COc1ccc(/C=C2\CCC/C(=C\c3ccc(OC)c(OC)c3OC)C2=O)c(OC)c1OC | i | 23.1µM* | 1.0% | 13.2% | i
Cc1cccn2c(=O)c3cc(C(N)=S)c(=N)n(CCCOC(C)C)c3nc12 | ? | ? | -0.1% | ? | i
CCOc1cc(-c2cc(-c3ccc(N)cc3)nc(N)c2C#N)ccc1O | ? | ? | ? | 11.6µM* | ?
COc1ccccc1NS(=O)(=O)c1cc(NC(=O)Cc2n[nH]c(=O)c3ccccc23)ccc1Cl | i | 23.1µM* | 8.7% | 15.7% | i
Cc1ccc(NS(=O)(=O)c2cccc(C(=O)N3CCN(c4ncccn4)CC3)c2)cc1 | i | ? | 4.7% | ? | 8.2µM*
C=CCN=C1S/C(=C\c2ccc(N(C)C)cc2)C(=O)N1CC=C | i | 4.0% | ? | 18.4µM* | i
COc1ccc2oc(C(=O)N3CCN(C/C=C/c4ccccc4)CC3)c(C)c2c1 | i | ? | 2.8% | 23.1µM* | i
Cc1cc(C)nc(Sc2nc(Nc3ccccc3)nc(Sc3nc(C)cc(C)n3)n2)n1 | 20.6µM* | 11.6% | ? | ? | ?
COc1cc2nc(Nc3cccc(F)c3)nc(N)c2cc1OC | i | ? | 0.9% | ? | ?
SMILES | KB-3-1 tox | ELG1 DNA repair | SW480 rerep | MCF10A rerep | KB-V1 cytotox
O=C1/C(=C/c2ccc(O)cc2)COc2ccccc21 | i | ? | 18.4µM* | ? | i
COc1ccc(/C=C2/C(=O)OCc3cc(OC)c(OC)cc32)cc1 | ? | -26.2% | 4.11µM* | ? | 3.66µM*
CC(C)c1ccccc1NC(=O)C1CCCN(C(=O)c2ccc(Cl)cc2)C1 (centres undefined) | ? | -12.8% | ? | 13.1% | ?
Cc1cc2oc(=O)c(CC(=O)O)c(C)c2c2occ(-c3ccc(F)cc3)c12 | i | . | . | . | i
COc1ccc(C2=Nc3ccccc3N(C(=O)c3ccc(C(F)(F)F)cc3)C2C(=O)NCc2ccccc2)cc1 (centres undefined) | i | . | . | . | ?
O=c1ccc(-c2nc3ccccc3n2C(CCc2ccccc2)c2nc3ccccc3[nH]2)c[nH]1 (centres undefined) | i | . | . | . | i
CCc1cccc2c(C(=O)CCl)c[nH]c12 | i | 0.4% | ? | 23.1µM* | i
CCN(CC)c1nc2c3c(nc4c(c3c1C#N)CC(=O)N4c1ccc(Cl)cc1)NC(C)=N2 | ? | ? | 4.3% | 9.2µM* | i
O=C(Nc1ccccc1)c1ccc(-c2ccccc2Cl)o1 | i | ? | -16.7% | 21.3% | i
CCOc1ccc(C(=O)Nc2cc(-c3nc4ccccc4s3)ccc2OC)cc1 | ? | . | . | . | 7.31µM*
Cc1cc(C)c(C(=O)COC(=O)c2cccc(S(=O)(=O)NCc3ccccc3)c2)cc1C | i | ? | 8.5% | 12.7% | 18.4µM*
CC1Cc2ccccc2N1C(=O)CSc1nnc(-c2ccc(S(=O)(=O)N3CCCC3)cc2)o1 (centres undefined) | i | ? | 0.5% | 1.8% | 2.06µM*
CC(C)Cn1c(N)c(C(=O)COC(=O)c2ccncc2)c(=O)n(C)c1=O | i | ? | -2.0% | -1.6% | i
Cc1ccccc1OCC(=O)Nc1ccccc1N1CCCCC1 | ? | ? | ? | ? | 14.6µM*
O=C1/C(=C\c2cccc(O)c2O)SC(=S)N1Cc1ccccc1 | ? | -5.3% | 18.4µM* | ? | ?
COc1ccccc1C(=O)N1CCN(C(=O)[C@H]2O[C@@H](n3ccc(N)nc3=O)[C@H](O)[C@@H]2O)CC1 | i | . | . | . | i
Cc1ccc2oc3c(c(=O)c2c1)C1(C(=O)N(C)c2ccccc21)N(CCCO)C3=O (centres undefined) | i | . | . | . | i
CCOC(=O)CSc1c(-c2cccs2)[nH]c2ccccc12 | ? | -13.4% | ? | 23.1µM* | ?
CCCCn1c(CNC(=O)C23CC4CC(CC(C4)C2)C3)nnc1SC(C)CC (centres undefined) | ? | -4.7% | 6.5% | ? | 20.6µM*
